# Most compounds without a hit are left out; they make up all but 19% or so of the library.
# ELG1 repair inh – qHTS screen for small molecules that inhibit ELG1-dependent DNA repair in human embryonic kidney (HEK293T) cells expressing luciferase-tagged ELG1 | Potency, µM (top dose mostly 46.1 µM), inactives show top-dose activity change, negative = inhibition, actives largely listed as inhibitors | HEK293T ELG1-luciferase reporter, luminescence, 16 h; DNA damage induced by 5-fluorouridine | AID 504467, 2011 | hit rate 2.3% among 330,000; note: potency is the fitted concentration of half-maximal effect; nearly all actives have a fitted effect of over 55% in size
#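 Overnight (16 hr) co-exposure of 2,000 cells/well to 5-fluorouridine and compound at 37 °C preceded detection. Luciferase was quantified via ONE-Glo luminescence; loss of signal denotes inhibition.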
# IL-1B inflam inh – qHTS for Inhibitors of Inflammasome Signaling: IL-1-beta AlphaLISA Primary Screen | THP-1 LPS/ATP IL-1B secretion, AlphaLISA, 16 h; stronger effect = lower value | activity change, % at 57.5 µM | hit rate 4.7% among 360,000 | AID 743279, 2014; in the data active = activity change below about -50%; inconclusive = mostly about -30% to -49%
#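 THP-1 cells pretreated 1 hr with compounds (up to 57.5 uM final), then stimulated with LPS (250 ng/mL final) plus ATP (1.25 mM final); secreted IL-1B measured by AlphaLISA after 16 hr, decreased signal indicating inhibition.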
# TDP1 block – qHTS Assay for Inhibitors of Tyrosyl-DNA Phosphodiesterase (TDP1) | Tyrosyl-DNA phosphodiesterase 1 (Homo sapiens), Q9NUW8 | recombinant TDP1, AlphaScreen DNA substrate cleavage | Potency, µM (doses to about 130 µM), for inactives: at the highest dose activity change, negative = inhibition, hits mostly inhibitors | hit rate 0.28% among 350,000 | AID 485290, 2010; note: potency is the fitted concentration of half-maximal effect; nearly all actives have a fitted effect of over 40% in size
# Target sequence (Q9NUW8 whole entry, looked up): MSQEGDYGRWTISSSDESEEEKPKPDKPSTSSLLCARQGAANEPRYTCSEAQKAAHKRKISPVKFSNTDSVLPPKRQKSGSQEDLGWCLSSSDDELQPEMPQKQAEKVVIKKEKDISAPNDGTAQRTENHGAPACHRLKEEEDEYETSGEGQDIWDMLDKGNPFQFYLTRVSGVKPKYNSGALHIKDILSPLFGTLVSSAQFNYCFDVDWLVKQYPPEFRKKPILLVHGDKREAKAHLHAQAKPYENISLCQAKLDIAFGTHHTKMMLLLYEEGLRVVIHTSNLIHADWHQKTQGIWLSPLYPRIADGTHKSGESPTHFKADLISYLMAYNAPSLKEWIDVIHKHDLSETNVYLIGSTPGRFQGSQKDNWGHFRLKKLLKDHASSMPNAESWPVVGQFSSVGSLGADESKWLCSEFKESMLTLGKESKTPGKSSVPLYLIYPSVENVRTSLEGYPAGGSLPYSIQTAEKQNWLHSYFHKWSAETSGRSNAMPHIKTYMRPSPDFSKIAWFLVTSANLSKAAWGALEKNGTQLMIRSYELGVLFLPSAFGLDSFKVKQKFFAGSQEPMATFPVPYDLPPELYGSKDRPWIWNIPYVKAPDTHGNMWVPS
#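 E. coli-derived human Tdp1, 1 nM final. Cpd preinc 15 min RT; substrate 15 nM final, 5 min RT; AS bead mix 10 ug/ml final, 10 min RT. Signal loss = tyrosine-FITC cleavage. No-enzyme wells = max signal.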
# DT40 TDP1 CPT – qHTS for Inhibitors of human tyrosyl-DNA phosphodiesterase 1 (TDP1): qHTS in cells in presence of CPT; chicken DT40 Tdp1-/-;hTDP1 cells + 20 nM CPT, ATP luminescence, 48 h; Potency, µM (top dose mostly 46.2 µM), without a hit: at the highest dose activity change, negative = growth inhibition, actives largely listed as inhibitors; hit rate 12% among 420,000; AID 686979, 2013; note: potency is the fitted concentration of half-maximal effect; nearly all actives have a fitted effect of over 55% in size
#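 Chicken DT40 Tdp1-/- cells stably complemented with human TDP1 were seeded at 400 cells/well in medium containing 20 nM camptothecin, exposed to pin-transferred compounds, and grown at 37 °C for at least 48 hr. Viability was read as ATP luminescence.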
# TDP1 cell noCPT – qHTS for Inhibitors of human tyrosyl-DNA phosphodiesterase 1 (TDP1): qHTS in cells in absence of CPT. AID 686978, 2013. hit rate 15% among 420,000. Potency, µM (series often up to 46.2 µM), for the others: at the top dose activity change, negative = growth inhibition, actives largely listed as inhibitors. DT40 Tdp1-/- hTDP1 cells, no CPT, ATP luminescence, 48 h; note: potency is the fitted concentration of half-maximal effect; nearly all actives have a fitted effect of over 55% in size
#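 Compound effects on proliferation are scored in DT40 Tdp1-/-;hTDP1 cells in the absence of CPT. ATP levels (CellTiter-Glo luminescence) are recorded after a ≥48 hr, 37 °C incubation.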
# Giardia killer – Small Molecules that selectively kill Giardia lamblia: qHTS; Giardia lamblia trophozoite viability; activity change, % at 7.66 µM, hits read low; hit rate 0.15% among 340,000; AID 540267, 2011; in the data active = activity change below about -80%; inconclusive = between about -30% and that limit;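 note: parasites exposed to compound for two days anaerobically before the ATP read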
#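 Luminescence from cellular ATP indicates surviving trophozoites (100 cells/well) following 48 hrs anaerobic compound treatment at 37 deg C; signal develops 15-30 min at room temperature.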
# Numbers without * were called inactive; i = inactive; ? = inconclusive; . = not tested or not shown; [ ] = remark or other dose. Unless noted, calls come from the whole dose curve; as a rule, active = well fitted curve in the direction sought with a large enough effect; inconclusive = small, poorly fitted or top-dose-only effect, or another doubt; inactive = no such curve, though single readings can be large; an effect the other way counts as inactive or inconclusive. % is set by controls: 0 for no effect and ±100 for the full control effect.
SMILES,ELG1 repair inh,IL-1B inflam inh,TDP1 block,DT40 TDP1 CPT,TDP1 cell noCPT,Giardia killer
COc1cc(OC)c(NC(=O)NCc2cccn2Cc2ccccc2)cc1Cl,.,.,14%,?,?,.
CCOC(=O)Cn1nc(C)cc1NC(=O)c1cc(OC)c(OC)c(OC)c1,?,-78*,.,?,?,6
Cc1ccc(NC(=S)NCc2ccc(F)cc2)cc1,.,-4,.,?,26µM*,13
Cn1nnnc1Sc1ncnc2scc(-c3ccc(C#N)cc3)c12,?,.,4%,.,.,-16
Cc1cccc(/C=C/C(=O)c2ccc([N+](=O)[O-])o2)c1,?,-100*,2%,0.58µM*,0.65µM*,?
CC12CCC(C(=O)N3CCCc4ccccc43)(OC1=O)C2(C)C (centres undefined),-2%,i,1%,-8%,-14%,-25
COc1ccc(C(=O)Nc2ccc(Nc3ccccc3)cc2)cc1[N+](=O)[O-],?,-16,.,23µM*,21µM*,4
O=C(NC1CC(=O)N(c2ccc(F)cc2)C1)C1CCCC1 (centres undefined),.,.,-3%,4%,2%,.
CCOC(=O)c1sc(NC(=O)c2cc(-c3ccc(C)cc3)nc3ccccc23)c(C#N)c1C,?,-5,4%,21µM*,16µM*,-7
Cc1cccc(Cn2c(SCc3ccc(C(=O)NCc4cccs4)cc3)nc3ccncc32)c1,.,.,8%,?,23µM*,.
COc1cccc(C(=O)O[C@H]2[C@H](C)NS(=O)(=O)[C@H]3C[C@@H]4C=C[C@]23O4)c1,0%,13,3%,-3%,3%,2
O=C(Cn1ccc(NC(=O)OCc2ccccc2)nc1=O)NCc1ccc2[nH]ccc2c1,1%,-4,4%,-17%,8%,-10
CC[C@H]1OC(=O)[C@H](C)[C@@H](O[C@H]2C[C@@](C)(OC)[C@@H](O)[C@H](C)O2)[C@H](C)[C@@H](O[C@@H]2O[C@H](C)C[C@H](N(C)C)[C@H]2O)[C@](C)(OC)C[C@@H](C)C(=O)[C@H](C)[C@@H](O)[C@]1(C)O,.,-12,-3%,6%,-29%,-13
Cc1ccc2nc(Nc3nc(C)cc(C(F)(F)F)n3)nc(C)c2c1,-5%,-15,-2%,8%,?,4
CC1=C(C(=O)N2CCOCC2)CC(CC(=O)NC2CCCC2)C(=O)N1Cc1ccccc1 (centres undefined),.,19,.,6%,-11%,.
CCOC(=O)c1c(C)nc2sc3c(=O)n(-c4ccc(C(C)=O)cc4)cnc3c2c1-c1ccc(OC)cc1,3%,37,8%,-113%,16µM*,8
CC(C)C[C@@H](CC(=O)N[C@@H](CCC(=O)O)CC(=O)O)NC(=O)[C@@H]1CCCC[C@H]1NC(=O)C[C@H](CCCN)NC(=O)C[C@H](CO)NC(=O)[C@@H]1CNCC[C@H]1N,.,.,3%,.,.,.
COc1ccc(-c2nn(-c3ccccc3)cc2C(=O)N(C)CC(=O)Nc2ccccc2Br)cc1,.,?,.,23µM*,?,-28
CC(=O)N1CCc2ccc(S(=O)(=O)N3CCN(C)CC3)cc21,-8%,-6,3%,-13%,?,5
COc1ccc(Cn2c(CNS(=O)(=O)c3ccc(C)c(C)c3)nc3cccnc32)cc1,.,.,4%,-26%,-25%,.
Cc1cc(C)c(S(=O)(=O)N/N=C/c2ccc([N+](=O)[O-])o2)c(C)c1,14%,-3,1%[56.1 µM],23µM*,?,?
O=C(NCC1CC1)[C@]1(C(F)(F)F)C[C@H](CCC2CCCCC2)CCCO1,.,38,-3%,?,23µM*,14
Cc1cc(NC(=O)C2CCCCC2C(=O)O)ccc1NC(=O)c1ccccc1 (centres undefined),0%,i,7%,3%,-2%,-16
O=C(Nc1cccc2ccccc12)c1ccc([N+](=O)[O-])cc1,-12%,-15,1%,-7%,?,5
CC(C)CC(=O)N=C1SC2CS(=O)(=O)CC2N1Cc1ccccc1Cl (centres undefined),-1%,7,4%,-21%,-21%,-7
SMILES,ELG1 repair inh,IL-1B inflam inh,TDP1 block,DT40 TDP1 CPT,TDP1 cell noCPT,Giardia killer
O=c1c2c([N+](=O)[O-])cc([N+](=O)[O-])cc2nc2ccccn12,-3%,-12,.,?,?,?
COc1ccc(-c2nc3cnccn3c2Nc2ccc(C)cc2)cc1,-1%,89,5%,15µM*,15µM*,12
C/C(=N\N=C(N)N)c1ccc(C)c(C)c1,-24%,?,6%,18µM*,?,18
COc1ccc(/C=C/C(=O)c2ccc([N+](=O)[O-])o2)cc1,?,-14,.,2.3µM*,2.6µM*,-21
O=C(Cc1csc(Nc2nc(=S)[nH]c3ccccc23)n1)NCc1cccc(Cl)c1,1%,19,8%,?,18µM*,-2
COc1cc(OC)cc(-c2c(Sc3ccccc3)c3cc(-c4cnc(N5CCOCC5)nc4)ccc3n2C)c1,.,0,.,-1%,?,.
Cc1ccc(CN2CCC(c3cc(-c4cccs4)n[nH]3)CC2)cc1,-9%,-86*,3%,?,?,10
CCCN(c1ccc(C(C)C)cc1)S(=O)(=O)c1ccc2c(c1)n(C)c(=O)c(=O)n2C,.,.,2%,5%,-5%,.
CCc1nc2ccc(C(=O)Nc3cccc(OCC(=O)N(C)C)c3)cn2c1N(CC)CCOC,.,-20,.,16µM*,16µM*,.
COc1ccc(NC(=S)NNC(=O)c2ccccc2OC(F)F)cc1,-10%,-15,10%,13µM*,18µM*,-9
O=C(Nc1cc(Cl)ccc1Cl)c1cc(S(=O)(=O)NCCc2ccccc2)ccc1F,.,.,5%,?,16µM*,.
COc1cccc(NC(=O)C2CCN(S(=O)(=O)c3ccc4c(c3)NC(=O)C(C)S4)CC2)c1 (centres undefined),-23%,26,3%,21µM*,21µM*,-12
O=C(C1CCN(S(=O)(=O)N2CCCCC2)CC1)N1CCCCC1,5%,15,5%,-2%,6%,3
COC(=O)c1ccc(OCC2c3cc(OC)c(OC)cc3CCN2C(=O)COc2ccc(Cl)cc2)cc1 (centres undefined),.,.,10%,21µM*,29µM*,.

# Compound activity (PubChem BioAssay)
